Columns and labels:
Test in all cases: DAPPL (digital affinity profiling via proximity ligation, sequencing); 10 mM Tris-HCl pH 7.5, 50 mM NaCl, 1 mM DTT, 4% glycerol, room temperature, 30 min; GST-TFs on glutathione beads, 16-mer random dsDNA library, 0.1% formaldehyde crosslink after washing; high values mean tight binding
GABPA = molecular target: T1, GABPA (Homo sapiens, UniProt Q06546 1-454); details: protein: recombinant; tags: N-terminal GST; dsDNA, one strand shown
T1 sequence: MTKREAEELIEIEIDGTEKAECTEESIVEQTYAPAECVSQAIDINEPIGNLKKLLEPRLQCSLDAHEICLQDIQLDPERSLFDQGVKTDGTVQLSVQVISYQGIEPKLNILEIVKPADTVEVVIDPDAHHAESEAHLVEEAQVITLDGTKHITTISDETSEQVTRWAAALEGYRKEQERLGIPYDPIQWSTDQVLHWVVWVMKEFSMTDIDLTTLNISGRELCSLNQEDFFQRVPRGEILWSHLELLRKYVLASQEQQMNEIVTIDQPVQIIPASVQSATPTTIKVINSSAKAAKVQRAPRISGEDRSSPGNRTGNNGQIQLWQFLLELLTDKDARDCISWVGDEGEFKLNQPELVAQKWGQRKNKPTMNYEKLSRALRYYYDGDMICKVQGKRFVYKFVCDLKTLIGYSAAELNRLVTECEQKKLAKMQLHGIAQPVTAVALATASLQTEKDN
How it was run: (§1)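 Binding signal is each hexamer's read frequency for a factor divided by its frequency in the tag-only sample. The factors were GST-fused human transcription factors from yeast, captured on glutathione beads, DNA-barcoded and pooled with that sample. Pools were incubated with 200 nmole of a random double-stranded 16-mer DNA library in Tris/NaCl/DTT/glycerol buffer at room temperature for 30 min, then washed, crosslinked with 0.1% formaldehyde, proximity-ligated with BsaI/T4 ligase (1 h, 37 °C), PCR-amplified and sequenced on an Illumina NextSeq500.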

HSF1 = HSF1 (Homo sapiens, UniProt Q00613 1-529); details: protein: recombinant; tags: N-terminal GST; chain copies: 3; dsDNA, one strand shown
How it was run: as §1

ELK4 = molecular target: T2, ELK4 (Homo sapiens, UniProt P28324-2 1-405); details: protein: recombinant; tags: N-terminal GST; dsDNA, one strand shown
T2 sequence: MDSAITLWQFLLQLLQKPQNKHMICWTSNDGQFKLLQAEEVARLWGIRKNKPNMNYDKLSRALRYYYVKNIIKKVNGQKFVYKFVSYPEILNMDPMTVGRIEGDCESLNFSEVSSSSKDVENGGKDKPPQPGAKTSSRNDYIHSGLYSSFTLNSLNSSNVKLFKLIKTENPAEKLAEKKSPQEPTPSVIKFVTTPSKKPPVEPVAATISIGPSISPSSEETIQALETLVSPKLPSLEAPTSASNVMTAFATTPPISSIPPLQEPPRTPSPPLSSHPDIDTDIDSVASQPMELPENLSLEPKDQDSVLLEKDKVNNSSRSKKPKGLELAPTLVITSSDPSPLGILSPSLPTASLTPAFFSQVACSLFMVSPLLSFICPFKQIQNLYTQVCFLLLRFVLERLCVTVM
How it was run: as §1

CRX = CRX (Homo sapiens, UniProt O43186 1-299); details: protein: recombinant; tags: N-terminal GST; dsDNA, one strand shown
How it was run: as §1

ELF1 = ELF1 (Homo sapiens, UniProt P32519 1-619); details: protein: recombinant; tags: N-terminal GST; dsDNA, one strand shown
How it was run: as §1

ELK3 = molecular target: T3, ELK3 (Homo sapiens, UniProt P41970 1-407); details: protein: recombinant; tags: N-terminal GST; dsDNA, one strand shown
T3 sequence: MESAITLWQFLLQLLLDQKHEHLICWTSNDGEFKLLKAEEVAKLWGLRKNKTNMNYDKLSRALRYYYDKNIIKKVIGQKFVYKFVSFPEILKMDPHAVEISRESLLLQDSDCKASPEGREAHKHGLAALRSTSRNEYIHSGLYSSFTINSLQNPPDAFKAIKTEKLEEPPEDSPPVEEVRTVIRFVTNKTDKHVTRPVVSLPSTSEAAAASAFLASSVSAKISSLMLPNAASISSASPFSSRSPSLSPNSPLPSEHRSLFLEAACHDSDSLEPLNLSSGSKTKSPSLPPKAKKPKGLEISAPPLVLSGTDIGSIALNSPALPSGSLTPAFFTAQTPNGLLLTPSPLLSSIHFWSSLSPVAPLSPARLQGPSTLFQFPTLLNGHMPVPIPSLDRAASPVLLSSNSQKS
How it was run: as §1

FEV = molecular target: T4, FEV (Homo sapiens, UniProt Q99581 1-238); details: protein: recombinant; tags: N-terminal GST; dsDNA, one strand shown
T4 sequence: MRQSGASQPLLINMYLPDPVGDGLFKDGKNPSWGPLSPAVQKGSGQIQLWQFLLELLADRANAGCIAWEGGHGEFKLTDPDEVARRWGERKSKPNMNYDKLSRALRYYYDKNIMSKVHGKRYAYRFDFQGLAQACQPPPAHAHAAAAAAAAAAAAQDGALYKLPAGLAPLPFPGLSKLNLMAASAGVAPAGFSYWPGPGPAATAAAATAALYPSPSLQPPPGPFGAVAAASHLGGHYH
How it was run: as §1

SPIC = molecular target: T5, SPIC (Homo sapiens, UniProt Q8N5J4 1-248); details: protein: recombinant; tags: N-terminal GST; dsDNA, one strand shown
T5 sequence: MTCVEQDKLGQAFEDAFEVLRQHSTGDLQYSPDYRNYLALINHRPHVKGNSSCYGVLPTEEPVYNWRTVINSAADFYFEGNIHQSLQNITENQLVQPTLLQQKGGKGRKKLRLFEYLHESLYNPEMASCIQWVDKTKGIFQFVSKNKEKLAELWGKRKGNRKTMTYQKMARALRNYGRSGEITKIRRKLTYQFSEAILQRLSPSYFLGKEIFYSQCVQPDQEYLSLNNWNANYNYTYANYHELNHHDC
How it was run: as §1

ETV1 = ETV1 (Homo sapiens, UniProt P50549 1-477); details: protein: recombinant; tags: N-terminal GST; dsDNA, one strand shown
How it was run: as §1

ERF = molecular target: T6, ERF (Homo sapiens, UniProt P50548 1-548); details: protein: recombinant; tags: N-terminal GST; dsDNA, one strand shown
T6 sequence: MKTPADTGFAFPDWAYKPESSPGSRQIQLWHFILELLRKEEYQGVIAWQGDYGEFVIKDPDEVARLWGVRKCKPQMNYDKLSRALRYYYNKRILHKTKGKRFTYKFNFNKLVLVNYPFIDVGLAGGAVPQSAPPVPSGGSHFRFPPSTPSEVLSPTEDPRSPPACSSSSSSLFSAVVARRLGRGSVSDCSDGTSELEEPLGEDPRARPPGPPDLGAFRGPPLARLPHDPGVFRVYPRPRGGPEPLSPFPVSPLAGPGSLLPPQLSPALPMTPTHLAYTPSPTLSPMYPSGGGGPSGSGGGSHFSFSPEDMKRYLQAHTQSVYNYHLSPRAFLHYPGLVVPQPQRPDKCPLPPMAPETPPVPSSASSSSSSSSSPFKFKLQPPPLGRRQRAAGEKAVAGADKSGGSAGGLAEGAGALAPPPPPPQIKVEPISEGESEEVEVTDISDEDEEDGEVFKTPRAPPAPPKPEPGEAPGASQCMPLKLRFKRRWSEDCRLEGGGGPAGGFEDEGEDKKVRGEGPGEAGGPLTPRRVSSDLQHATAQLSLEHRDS
How it was run: as §1

ETV6 = ETV6 (Homo sapiens, UniProt P41212 1-452); details: protein: recombinant; tags: N-terminal GST; dsDNA, one strand shown
How it was run: as §1

Chain of HSF1 (Q00613 whole entry): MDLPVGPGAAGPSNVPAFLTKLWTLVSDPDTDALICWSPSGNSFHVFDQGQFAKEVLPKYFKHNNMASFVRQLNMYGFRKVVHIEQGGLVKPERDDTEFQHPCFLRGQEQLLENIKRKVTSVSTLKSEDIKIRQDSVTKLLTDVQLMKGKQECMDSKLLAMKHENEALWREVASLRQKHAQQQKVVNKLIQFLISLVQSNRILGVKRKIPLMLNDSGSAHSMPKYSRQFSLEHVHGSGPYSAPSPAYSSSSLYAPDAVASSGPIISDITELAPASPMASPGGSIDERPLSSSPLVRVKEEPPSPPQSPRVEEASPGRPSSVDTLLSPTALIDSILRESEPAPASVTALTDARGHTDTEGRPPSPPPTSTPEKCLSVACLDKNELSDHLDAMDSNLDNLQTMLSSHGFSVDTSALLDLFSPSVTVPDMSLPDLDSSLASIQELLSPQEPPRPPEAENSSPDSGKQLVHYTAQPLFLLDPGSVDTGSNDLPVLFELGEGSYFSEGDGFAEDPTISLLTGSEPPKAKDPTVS
Chain of CRX (O43186 whole entry): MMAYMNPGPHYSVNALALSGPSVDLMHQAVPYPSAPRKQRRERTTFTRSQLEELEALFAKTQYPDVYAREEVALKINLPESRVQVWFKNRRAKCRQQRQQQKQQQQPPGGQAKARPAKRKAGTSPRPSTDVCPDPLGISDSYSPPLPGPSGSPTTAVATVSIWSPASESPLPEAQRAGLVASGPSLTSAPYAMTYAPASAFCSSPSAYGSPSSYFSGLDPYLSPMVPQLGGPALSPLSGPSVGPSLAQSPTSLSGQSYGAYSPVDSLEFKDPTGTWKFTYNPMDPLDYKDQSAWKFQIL
Chain of ETV6 (P41212 whole entry): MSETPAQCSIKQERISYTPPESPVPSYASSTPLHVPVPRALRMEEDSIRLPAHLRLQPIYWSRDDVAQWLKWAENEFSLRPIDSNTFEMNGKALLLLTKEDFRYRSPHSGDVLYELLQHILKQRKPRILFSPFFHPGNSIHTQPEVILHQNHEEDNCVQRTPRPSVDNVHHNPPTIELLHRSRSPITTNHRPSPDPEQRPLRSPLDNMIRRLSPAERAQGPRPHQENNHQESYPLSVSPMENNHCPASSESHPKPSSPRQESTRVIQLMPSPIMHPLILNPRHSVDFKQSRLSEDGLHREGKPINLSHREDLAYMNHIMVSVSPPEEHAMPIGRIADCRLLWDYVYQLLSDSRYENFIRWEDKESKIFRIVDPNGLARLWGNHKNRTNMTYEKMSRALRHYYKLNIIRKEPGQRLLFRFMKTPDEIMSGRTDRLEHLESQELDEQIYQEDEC
Chain of ELF1 (P32519 whole entry): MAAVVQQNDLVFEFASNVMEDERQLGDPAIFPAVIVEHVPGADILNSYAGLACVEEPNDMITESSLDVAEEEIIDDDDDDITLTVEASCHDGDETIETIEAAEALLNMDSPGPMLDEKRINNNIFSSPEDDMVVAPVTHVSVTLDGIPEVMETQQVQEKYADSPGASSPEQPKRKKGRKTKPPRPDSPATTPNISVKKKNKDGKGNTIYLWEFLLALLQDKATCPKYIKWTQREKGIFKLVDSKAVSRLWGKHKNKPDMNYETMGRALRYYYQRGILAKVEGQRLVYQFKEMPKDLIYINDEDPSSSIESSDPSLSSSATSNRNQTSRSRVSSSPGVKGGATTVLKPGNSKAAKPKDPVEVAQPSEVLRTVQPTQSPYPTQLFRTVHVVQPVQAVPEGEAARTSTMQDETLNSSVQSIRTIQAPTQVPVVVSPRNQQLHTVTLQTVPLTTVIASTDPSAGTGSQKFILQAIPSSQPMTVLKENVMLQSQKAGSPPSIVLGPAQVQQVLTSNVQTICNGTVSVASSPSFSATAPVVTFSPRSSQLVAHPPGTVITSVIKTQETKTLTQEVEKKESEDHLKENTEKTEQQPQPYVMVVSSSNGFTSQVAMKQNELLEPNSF
Chain of ETV1 (P50549 whole entry): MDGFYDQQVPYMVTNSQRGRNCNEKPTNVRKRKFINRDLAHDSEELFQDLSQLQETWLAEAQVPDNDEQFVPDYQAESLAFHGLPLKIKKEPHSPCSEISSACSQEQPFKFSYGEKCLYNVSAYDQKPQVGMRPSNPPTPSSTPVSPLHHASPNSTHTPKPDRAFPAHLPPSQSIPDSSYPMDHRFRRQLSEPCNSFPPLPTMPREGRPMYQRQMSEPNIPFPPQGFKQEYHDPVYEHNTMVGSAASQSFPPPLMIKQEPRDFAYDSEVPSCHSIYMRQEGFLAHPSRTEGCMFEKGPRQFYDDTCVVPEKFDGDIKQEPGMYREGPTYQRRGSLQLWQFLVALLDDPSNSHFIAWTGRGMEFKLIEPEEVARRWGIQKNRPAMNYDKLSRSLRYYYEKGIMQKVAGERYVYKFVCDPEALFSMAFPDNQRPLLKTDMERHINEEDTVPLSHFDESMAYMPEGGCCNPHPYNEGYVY

With ATCAGA the binding signal (GABPA) was 1.11 fold enrichment (6-mer frequency, TF over GST control), the binding signal (HSF1) was 1.09 fold enrichment (6-mer frequency, TF over GST control) and the binding signal (ELK4) was 1.05 fold enrichment (6-mer frequency, TF over GST control). For the same sequence, the binding signal (CRX) was 1.25 fold enrichment (6-mer frequency, TF over GST control).
For TAGAAC, the binding signal (GABPA) was 1.03 fold enrichment (6-mer frequency, TF over GST control), the binding signal (ELF1) was 1.01 fold enrichment (6-mer frequency, TF over GST control) and the binding signal (ELK3) was 1.03 fold enrichment (6-mer frequency, TF over GST control). For the same sequence, the binding signal (FEV) was 1 fold enrichment (6-mer frequency, TF over GST control), the binding signal (HSF1) was 2.74 fold enrichment (6-mer frequency, TF over GST control) and the binding signal (SPIC) was 1 fold enrichment (6-mer frequency, TF over GST control). The binding signal (CRX) was 1.43 fold enrichment (6-mer frequency, TF over GST control), the binding signal (ETV1) was 1.07 fold enrichment (6-mer frequency, TF over GST control) and the binding signal (ERF) was 1.02 fold enrichment (6-mer frequency, TF over GST control). For the same sequence, the binding signal (ETV6) was 1.09 fold enrichment (6-mer frequency, TF over GST control).

Reference: PMC7862700, “An all-to-all approach to the identification of sequence-specific readers for epigenetic DNA modifications on cytosine”
